Legend:
Experiment in all cases: log2 ratio of Biotin-Ahx-Ub-VS probe labelling (fragment/DMSO); higher = less target engagement (more negative = stronger competition), active = hit call of the paper (q ≤ 0.05, log2 ratio ≤ -1)
Settings in all cases: compound concentration: 200 uM; treatment time: 3 h
[1] = molecular target: T1, USP19 (UniProt O94966)
T1 sequence (whole entry): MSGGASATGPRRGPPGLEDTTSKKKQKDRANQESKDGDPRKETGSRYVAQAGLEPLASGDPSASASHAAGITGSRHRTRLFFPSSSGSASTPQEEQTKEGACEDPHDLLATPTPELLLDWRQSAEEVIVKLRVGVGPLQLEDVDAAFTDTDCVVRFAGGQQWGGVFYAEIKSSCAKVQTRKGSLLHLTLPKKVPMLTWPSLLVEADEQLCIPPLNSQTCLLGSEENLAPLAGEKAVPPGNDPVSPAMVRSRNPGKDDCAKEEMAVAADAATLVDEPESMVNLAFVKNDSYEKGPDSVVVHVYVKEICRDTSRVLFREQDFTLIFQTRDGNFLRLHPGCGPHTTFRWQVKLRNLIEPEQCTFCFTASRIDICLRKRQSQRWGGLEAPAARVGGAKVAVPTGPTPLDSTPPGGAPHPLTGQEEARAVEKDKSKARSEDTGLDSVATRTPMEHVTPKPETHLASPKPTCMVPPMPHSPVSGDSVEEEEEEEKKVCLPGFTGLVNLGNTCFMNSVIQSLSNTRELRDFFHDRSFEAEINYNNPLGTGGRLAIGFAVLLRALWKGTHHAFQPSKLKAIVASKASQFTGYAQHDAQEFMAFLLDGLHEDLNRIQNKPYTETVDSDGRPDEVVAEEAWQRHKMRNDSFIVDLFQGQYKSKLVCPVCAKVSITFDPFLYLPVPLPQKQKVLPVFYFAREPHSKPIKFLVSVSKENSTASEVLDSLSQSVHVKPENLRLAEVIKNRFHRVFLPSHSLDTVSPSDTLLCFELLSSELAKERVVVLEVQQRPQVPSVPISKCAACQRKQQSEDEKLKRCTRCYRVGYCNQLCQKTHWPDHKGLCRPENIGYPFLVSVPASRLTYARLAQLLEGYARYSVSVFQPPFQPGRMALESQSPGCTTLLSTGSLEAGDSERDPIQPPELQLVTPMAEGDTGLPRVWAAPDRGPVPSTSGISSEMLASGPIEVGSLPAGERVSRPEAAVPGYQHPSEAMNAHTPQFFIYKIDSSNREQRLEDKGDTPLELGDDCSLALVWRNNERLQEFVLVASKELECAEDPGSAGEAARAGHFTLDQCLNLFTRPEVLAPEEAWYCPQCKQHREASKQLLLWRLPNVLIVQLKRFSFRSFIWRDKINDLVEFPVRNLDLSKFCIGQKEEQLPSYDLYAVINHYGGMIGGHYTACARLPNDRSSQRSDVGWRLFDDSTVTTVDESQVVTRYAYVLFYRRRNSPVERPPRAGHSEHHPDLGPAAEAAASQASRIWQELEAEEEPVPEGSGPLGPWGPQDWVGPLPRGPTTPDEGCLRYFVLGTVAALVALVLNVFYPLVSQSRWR
Outline: (§1)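 HEK293T lysate (495 µg per sample, in Tris/CHAPS/IGEPAL buffer with protease inhibitors) was treated in triplicate with fragment at 200 µM or with DMSO for 3 h. It was then treated with Biotin-Ahx-Ub-VS (0.5 µM final) for 1 h. Labelled DUBs were NeutrAvidin-enriched, digested with LysC and trypsin, and run by diaPASEF LC-MS/MS. Spectronaut label-free quantities were global-median-normalised. Values are average log2 ratios fragment/DMSO by unpaired t-test, using proteins with ≥2 unique peptides.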

[2] = molecular target: USP24 (UniProt Q9UPU5)
Chain of USP24 (Q9UPU5 whole entry): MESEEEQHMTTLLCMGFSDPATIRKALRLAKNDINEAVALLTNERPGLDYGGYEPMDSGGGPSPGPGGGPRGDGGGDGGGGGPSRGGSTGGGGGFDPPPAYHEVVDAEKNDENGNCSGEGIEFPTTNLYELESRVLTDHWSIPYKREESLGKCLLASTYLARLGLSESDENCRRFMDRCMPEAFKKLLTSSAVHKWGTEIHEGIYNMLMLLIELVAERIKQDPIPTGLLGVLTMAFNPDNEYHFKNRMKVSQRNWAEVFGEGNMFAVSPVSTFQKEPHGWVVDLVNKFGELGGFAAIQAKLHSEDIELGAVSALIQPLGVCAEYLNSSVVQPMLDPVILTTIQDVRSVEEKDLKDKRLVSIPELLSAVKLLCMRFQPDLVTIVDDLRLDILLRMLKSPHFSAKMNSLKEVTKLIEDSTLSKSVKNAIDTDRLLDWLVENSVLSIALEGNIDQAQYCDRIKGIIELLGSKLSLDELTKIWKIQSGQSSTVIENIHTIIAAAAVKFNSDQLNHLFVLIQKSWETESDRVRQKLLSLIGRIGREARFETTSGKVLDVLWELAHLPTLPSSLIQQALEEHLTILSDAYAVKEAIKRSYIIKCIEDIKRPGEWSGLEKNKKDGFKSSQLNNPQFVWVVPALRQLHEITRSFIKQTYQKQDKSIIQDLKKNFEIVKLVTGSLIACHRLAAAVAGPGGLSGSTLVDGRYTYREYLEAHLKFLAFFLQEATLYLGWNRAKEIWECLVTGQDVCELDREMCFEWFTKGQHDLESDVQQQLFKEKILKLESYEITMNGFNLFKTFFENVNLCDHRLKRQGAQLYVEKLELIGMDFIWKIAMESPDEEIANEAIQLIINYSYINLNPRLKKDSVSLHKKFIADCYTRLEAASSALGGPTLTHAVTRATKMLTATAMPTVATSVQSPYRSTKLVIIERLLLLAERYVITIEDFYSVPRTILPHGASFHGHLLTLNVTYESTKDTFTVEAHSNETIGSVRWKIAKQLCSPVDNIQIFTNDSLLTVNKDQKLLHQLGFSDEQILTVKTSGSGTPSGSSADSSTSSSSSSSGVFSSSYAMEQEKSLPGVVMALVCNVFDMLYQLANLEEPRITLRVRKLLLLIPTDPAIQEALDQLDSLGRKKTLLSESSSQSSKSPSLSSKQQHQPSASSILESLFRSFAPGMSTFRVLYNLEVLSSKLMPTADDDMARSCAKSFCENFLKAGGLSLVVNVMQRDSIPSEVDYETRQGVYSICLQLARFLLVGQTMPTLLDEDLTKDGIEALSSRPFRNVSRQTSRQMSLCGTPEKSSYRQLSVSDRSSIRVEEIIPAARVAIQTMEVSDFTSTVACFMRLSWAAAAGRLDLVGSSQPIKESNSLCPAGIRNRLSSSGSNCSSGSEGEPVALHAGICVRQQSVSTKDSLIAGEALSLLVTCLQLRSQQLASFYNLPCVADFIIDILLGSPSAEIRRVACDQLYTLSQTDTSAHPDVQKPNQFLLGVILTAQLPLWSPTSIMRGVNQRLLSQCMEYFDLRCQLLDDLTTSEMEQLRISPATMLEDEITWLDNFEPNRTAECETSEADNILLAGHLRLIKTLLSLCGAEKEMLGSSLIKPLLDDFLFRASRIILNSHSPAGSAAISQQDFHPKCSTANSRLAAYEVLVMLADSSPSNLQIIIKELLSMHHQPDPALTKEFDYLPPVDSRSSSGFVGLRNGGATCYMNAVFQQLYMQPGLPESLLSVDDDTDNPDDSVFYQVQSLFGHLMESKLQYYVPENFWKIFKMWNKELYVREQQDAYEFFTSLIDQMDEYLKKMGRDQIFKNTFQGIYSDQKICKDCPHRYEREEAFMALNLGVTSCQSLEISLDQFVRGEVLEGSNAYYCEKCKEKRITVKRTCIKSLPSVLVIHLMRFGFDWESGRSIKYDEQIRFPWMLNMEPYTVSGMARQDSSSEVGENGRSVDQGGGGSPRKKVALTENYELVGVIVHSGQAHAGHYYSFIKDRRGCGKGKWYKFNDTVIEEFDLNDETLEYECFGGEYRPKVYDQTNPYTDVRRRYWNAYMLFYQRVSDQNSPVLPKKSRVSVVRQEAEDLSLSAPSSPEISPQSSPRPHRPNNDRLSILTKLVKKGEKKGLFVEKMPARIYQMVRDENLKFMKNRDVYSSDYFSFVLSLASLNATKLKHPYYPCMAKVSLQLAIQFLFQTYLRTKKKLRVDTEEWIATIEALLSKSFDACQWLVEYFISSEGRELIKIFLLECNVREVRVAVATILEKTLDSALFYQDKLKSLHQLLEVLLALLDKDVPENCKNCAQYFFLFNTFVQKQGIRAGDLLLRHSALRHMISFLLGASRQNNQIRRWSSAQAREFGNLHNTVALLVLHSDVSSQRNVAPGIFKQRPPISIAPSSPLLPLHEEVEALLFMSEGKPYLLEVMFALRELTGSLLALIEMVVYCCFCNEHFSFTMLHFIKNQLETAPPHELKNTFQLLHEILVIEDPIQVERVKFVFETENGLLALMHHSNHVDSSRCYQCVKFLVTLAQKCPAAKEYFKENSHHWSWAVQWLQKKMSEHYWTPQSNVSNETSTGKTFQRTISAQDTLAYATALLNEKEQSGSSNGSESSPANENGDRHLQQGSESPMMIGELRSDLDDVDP
Outline: as §1

[3] = molecular target: T2, USP25 (UniProt Q9UHP3)
T2 sequence (whole entry): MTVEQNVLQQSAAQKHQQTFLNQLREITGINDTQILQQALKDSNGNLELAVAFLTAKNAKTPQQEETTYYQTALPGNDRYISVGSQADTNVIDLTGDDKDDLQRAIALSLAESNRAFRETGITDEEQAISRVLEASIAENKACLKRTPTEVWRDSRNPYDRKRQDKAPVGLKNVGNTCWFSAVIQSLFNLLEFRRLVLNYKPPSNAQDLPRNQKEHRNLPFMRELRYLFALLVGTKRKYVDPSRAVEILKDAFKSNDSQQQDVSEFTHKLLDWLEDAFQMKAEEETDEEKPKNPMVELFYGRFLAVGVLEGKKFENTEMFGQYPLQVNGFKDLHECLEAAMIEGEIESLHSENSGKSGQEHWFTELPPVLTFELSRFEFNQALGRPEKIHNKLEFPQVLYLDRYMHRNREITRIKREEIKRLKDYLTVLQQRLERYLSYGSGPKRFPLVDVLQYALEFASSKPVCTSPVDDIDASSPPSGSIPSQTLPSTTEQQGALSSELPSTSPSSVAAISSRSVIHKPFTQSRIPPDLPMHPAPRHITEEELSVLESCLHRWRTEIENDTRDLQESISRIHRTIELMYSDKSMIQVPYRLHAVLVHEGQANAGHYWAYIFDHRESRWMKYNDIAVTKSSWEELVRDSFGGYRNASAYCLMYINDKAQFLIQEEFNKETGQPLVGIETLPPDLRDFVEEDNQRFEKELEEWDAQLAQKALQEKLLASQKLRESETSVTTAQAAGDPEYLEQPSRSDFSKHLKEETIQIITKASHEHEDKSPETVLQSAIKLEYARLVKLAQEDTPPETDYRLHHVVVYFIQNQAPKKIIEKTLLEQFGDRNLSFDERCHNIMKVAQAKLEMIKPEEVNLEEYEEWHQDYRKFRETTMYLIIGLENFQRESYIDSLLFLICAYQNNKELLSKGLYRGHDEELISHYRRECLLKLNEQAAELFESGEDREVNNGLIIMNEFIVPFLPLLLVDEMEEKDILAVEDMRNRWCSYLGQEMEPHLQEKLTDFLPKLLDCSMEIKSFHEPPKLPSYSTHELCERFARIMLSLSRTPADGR
Outline: as §1

[4] = molecular target: T3, USP28 (UniProt Q96RU2)
T3 sequence (whole entry): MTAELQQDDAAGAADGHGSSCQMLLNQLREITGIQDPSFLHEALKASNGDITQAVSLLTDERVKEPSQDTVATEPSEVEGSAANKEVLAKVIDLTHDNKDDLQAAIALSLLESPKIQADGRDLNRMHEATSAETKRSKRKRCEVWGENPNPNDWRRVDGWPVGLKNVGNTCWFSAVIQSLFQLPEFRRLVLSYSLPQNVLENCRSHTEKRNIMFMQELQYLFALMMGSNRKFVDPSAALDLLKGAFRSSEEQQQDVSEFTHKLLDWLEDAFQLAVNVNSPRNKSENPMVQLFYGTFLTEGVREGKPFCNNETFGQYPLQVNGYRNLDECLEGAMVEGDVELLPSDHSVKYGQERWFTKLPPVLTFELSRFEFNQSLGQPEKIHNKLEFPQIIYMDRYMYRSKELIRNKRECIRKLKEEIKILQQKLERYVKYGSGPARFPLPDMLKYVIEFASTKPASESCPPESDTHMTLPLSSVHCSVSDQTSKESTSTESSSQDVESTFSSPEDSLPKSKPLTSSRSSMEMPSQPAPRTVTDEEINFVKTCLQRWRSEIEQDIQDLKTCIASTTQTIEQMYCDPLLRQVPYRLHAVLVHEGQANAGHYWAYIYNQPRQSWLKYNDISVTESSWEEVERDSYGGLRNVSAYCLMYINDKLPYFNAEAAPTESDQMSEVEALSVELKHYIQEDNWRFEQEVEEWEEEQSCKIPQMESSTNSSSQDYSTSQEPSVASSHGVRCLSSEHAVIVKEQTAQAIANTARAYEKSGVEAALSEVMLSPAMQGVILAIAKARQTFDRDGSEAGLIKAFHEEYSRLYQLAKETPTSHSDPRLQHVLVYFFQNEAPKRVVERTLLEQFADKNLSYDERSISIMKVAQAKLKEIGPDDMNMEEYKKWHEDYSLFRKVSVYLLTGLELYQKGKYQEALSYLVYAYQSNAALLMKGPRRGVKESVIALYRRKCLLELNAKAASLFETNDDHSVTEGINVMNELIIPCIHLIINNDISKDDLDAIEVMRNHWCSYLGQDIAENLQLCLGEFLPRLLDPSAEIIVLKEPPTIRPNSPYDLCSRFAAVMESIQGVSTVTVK
Outline: as §1

Measured: log2 ratio of Biotin-Ahx-Ub-VS probe labelling

CCc1c[nH]c(CNC(=O)CCl)n1.Cl
inactive: [1] -0.279 | [2] -0.668 | [3] -0.182 | [4] -0.44
